According to PubChem BioAssay (NCATS):
Records with an inconclusive call do not appear. Active and inactive are the calls of the source. The call rests on the fitted dose curve; in most records, active means well fitted curve in the direction sought with a large enough effect; inconclusive means small, poorly fitted or top-dose-only effect, or another doubt; inactive means no such curve, though single readings can be large; an effect the other way counts as inactive or inconclusive.

Tests used:
[1] = target: Glutathione peroxidase 1 (Homo sapiens) (UniProt P07203); test: Primary qHTS Assay for Inhibitors of Recombinant Selenoprotein Glutathione Peroxidase 1 (GPX1) (AID 1845191); further: nearly all actives have a fitted effect of over 65% in size; on activity, negative = inhibition: on the % scale 0 is the no-effect control and ±100 the full control effect
How it was run: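 GR-coupled readout: NADPH consumption tracked by fluorescence, ex 340/em 450 nm, at t=0 and after 15 min at RT. Final mix 10 nM GPX1, 1 mM GSH, 0.5 mM CHP, 0.5 mM NADPH, 100 nM GR, 0.01% BSA, following 30 min enzyme–compound preincubation.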

[2] = target: Phospholipid hydroperoxide glutathione peroxidase GPX4 (Homo sapiens) (UniProt P36969); test: Primary qHTS Assay for Inhibitors of Recombinant Selenoprotein Glutathione Peroxidase 4 (GPX4) (AID 1845192); further: nearly all actives have a fitted effect of over 65% in size; on activity change, negative = inhibition: series mostly up to about 50 µM; on the % scale 0 is the no-effect control and ±100 the full control effect
How it was run: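 Steps: GPX4 plus compound, 30 min RT; add GR/GSH/NADPH master mix; start with cumene hydroperoxide; read 340/450 nm fluorescence at 0 and 15 min. Finals were 200 nM GPX4, 1 mM GSH, 0.5 mM CHP, 0.5 mM NADPH, 100 nM GR.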

[3] = target: Luciferin 4-monooxygenase (Photinus pyralis) (UniProt P08659); test: Primary firefly luciferase (FLuc) qHTS assay for identification of artifact compounds. (AID 1845220); further: nearly all actives have a fitted effect of over 60% in size;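 on activity change, negative = inhibition: series mostly up to about 54 µM; plate controls were DMSO vehicle for no effect and no enzyme for full effect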
How it was run: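 Enzymatic FLuc inhibition assay: compounds pre-exposed to luciferin/ATP (10 uM each) for 15 min, then purified P. pyralis enzyme at 10 nM added. Read-out: luminescence at 5 min.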

[4] = Primary fluorescence-based thiol-reactive (MSTI) qHTS assay for identification of artifact compounds. (AID 1845221); further: nearly all actives have a fitted effect of over 65% in size; further: potency means the concentration at half of the fitted maximal effect;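 on activity change, negative = thiol reactive: series mostly up to about 54 µM; thiol-reactive compounds lower the probe fluorescence signal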
How it was run: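 Compounds were incubated 1 h at room temperature in the dark with the MSTI probe (4 uM) in PBS pH 7.4, 2% DMSO. Signals were normalized between Acetyl-MSTI and MSTI.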

[5] = tested on: Nanoluciferase (engineered Oplophorus gracilirostris luciferase); test: Primary Nanoluciferase (NLuc) qHTS assay for identification of artifact compounds. (AID 1845222);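 further: NLuc secreted into diluted conditioned medium of S16 cells; series mostly up to about 54 µM; 0% = DMSO and -100% = no enzyme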
How it was run: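 S16 cell supernatant NLuc, 1:55; cpds qHTS; 15 min RT dark; Nano-Glo substrate 1:100, 5 min; luminescence; Hill fit of % inhibition.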

[6] = Primary redox qHTS assay for identification of artifact compounds. (AID 1845223);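 further: 0% = DMSO and 100% = reference compound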
How it was run: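 Redox-cycling detection via DTT (250 uM final) oxidation coupled to Amplex Red (25 uM)/HRP (250 mU/mL) in HBSS. 15 min preincubation plus 30 min after DTT, room temperature. Ex/Em 525/598 nm; 4-parameter Hill fit against DMSO and 10 uM DA3003.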

Chain of Phospholipid hydroperoxide glutathione peroxidase GPX4 (Homo sapiens) (P36969 whole entry, looked up): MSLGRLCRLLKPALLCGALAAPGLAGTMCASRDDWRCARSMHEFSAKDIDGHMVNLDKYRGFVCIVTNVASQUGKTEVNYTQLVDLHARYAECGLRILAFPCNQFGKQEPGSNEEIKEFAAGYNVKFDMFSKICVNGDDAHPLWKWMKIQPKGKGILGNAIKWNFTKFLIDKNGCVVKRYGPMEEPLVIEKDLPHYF
Chain of Glutathione peroxidase 1 (Homo sapiens) (P07203 whole entry, looked up): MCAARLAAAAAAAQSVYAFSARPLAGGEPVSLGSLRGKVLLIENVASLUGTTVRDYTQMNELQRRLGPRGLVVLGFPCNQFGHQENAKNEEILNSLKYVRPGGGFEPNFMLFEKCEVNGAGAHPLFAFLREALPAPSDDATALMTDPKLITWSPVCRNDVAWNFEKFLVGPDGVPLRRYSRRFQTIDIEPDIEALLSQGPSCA

CC(=O)OCC1=C[C@H](O)[C@@H]2C(C(=O)O)=CO[C@@H](O[C@@H]3O[C@H](CO)[C@@H](O)[C@H](O)[C@H]3O)[C@H]12
inactive: Potency [1] | Potency [2] | Potency [3] | Potency [4] | Potency [5]

COc1c(C(CC(C)C)OC(C)=O)ccc(Oc2c(O)cc(C)cc2/C=C/C(C)=O)c1C(=O)O (stereo unspecified)
active: Potency [4] 4.62 µM
inactive: Potency [1] | Potency [2] | Potency [3] | Potency [5]

CC(=O)OC[C@@]12[C@H](O)C[C@]3(C)C(=CCC4[C@@]5(C)CC[C@H](O[C@@H]6O[C@H](C(=O)O)[C@@H](O[C@@H]7O[C@H](CO)[C@@H](O)[C@H](O)[C@H]7O)[C@H](O)[C@H]6O[C@@H]6O[C@H](CO)[C@@H](O)[C@H](O)[C@H]6O)[C@](C)(CO)C5CC[C@]43C)[C@@H]1CC(C)(C)[C@@H](OC(C)=O)[C@@H]2O (stereo partly specified)
inactive: Potency [1] | Potency [2] | outcome [3] inactive [at 11.6 µM] | activity change, negative = thiol reactive [4] 182% [at 11.5 µM] | activity, negative = inhibition [5] 3.06% [at 11.6 µM]

CC1CCC2C(C)(C)C(O)CCC2(C)C12Cc1c(O)cc3c(c1O2)CN(C(CCC(N)=O)C(=O)O)C3=O (stereo unspecified)
inactive: Potency [1] | Potency [2] | Potency [3] | Potency [4] | Potency [5]

C[C@@H]1O[C@@H](O[C@H]2[C@H](O[C@H]3CC[C@@]4(C)C(CC[C@]5(C)C4CC=C4C6CC(C)(C)CC[C@]6(C(=O)O[C@@H]6O[C@H](CO[C@@H]7O[C@H](CO)[C@@H](O[C@@H]8O[C@@H](C)[C@H](O)[C@@H](O)[C@H]8O)[C@H](O)[C@H]7O)[C@@H](O)[C@H](O)[C@H]6O)CC[C@]45C)[C@]3(C)CO)OC[C@H](O)[C@@H]2O)[C@H](O)[C@H](O)[C@H]1O (stereo partly specified)
inactive: outcome [1] inactive [at 9.52 µM] | activity change, negative = inhibition [2] -7.52% [at 9.73 µM] | outcome [3] inactive [at 11.6 µM] | activity change, negative = thiol reactive [4] 181% [at 11.5 µM] | activity, negative = inhibition [5] 0.304% [at 11.6 µM]

CC(=O)c1c(O)cc2cccc3c2c1CC(C)(O)O3 (stereo unspecified)
active: Potency [4] 5.32 µM
inactive: Potency [1] | Potency [2] | Potency [3] | Potency [5]

CC(=O)O[C@@H]1C[C@]2(C)[C@@]3(CCC4[C@@]5(C)CC[C@H](O[C@@H]6O[C@H](C(=O)O)[C@@H](O)[C@H](O[C@@H]7O[C@H](CO)[C@H](O)[C@H](O)[C@H]7O[C@@H]7O[C@@H](C)[C@H](O)[C@@H](O)[C@H]7O[C@@H]7OC[C@](O)(CO)[C@H]7O)[C@H]6O[C@@H]6O[C@H](CO)[C@H](O)[C@H](O)[C@H]6O)C(C)(C)C5CC[C@]42C)O[C@@H](O)[C@]12C3CC(C)(C)[C@@H](OC(=O)/C=C/c1ccc(O)c(O)c1)[C@@H]2OC(=O)/C=C/c1ccccc1 (stereo partly specified)
inactive: outcome [1] inactive [at 9.52 µM] | activity change, negative = inhibition [2] -12% [at 9.73 µM] | outcome [3] inactive [at 11.6 µM] | activity change, negative = thiol reactive [4] 97% [at 11.5 µM] | activity, negative = inhibition [5] 1.63% [at 11.6 µM]

C=C[C@](C)(CC/C=C(\C)C(=O)O)O[C@@H]1OC[C@H](O)[C@H](O)[C@H]1O
active: Potency [4] 7.36 µM
inactive: Potency [1] | Potency [2] | Potency [3] | Potency [5]

CC1=C2[C@@H]([C@H](C)CC[C@H]2/C=C(\C)C(=O)O)[C@H](O)C1
inactive: Potency [1] | Potency [2] | Potency [3] | Potency [4] | Potency [5]

CCC(CC)n1ccc2c(C(=O)NCc3c(C)cc(C)[nH]c3=O)cc(C#N)cc21
inactive: Potency [1] | Potency [2] | Potency [3] | Potency [4] | Potency [5]

COc1c2c(c(C)c3c1C(=O)OC3)O[C@@]1(C)C[C@@H](O)[C@]34O[C@](OC)(CC[C@]3(C)[C@H]1C2)OC4(C)C
inactive: Potency [1] | Potency [2] | Potency [3] | Potency [4] | Potency [5]

CO[C@H]1C=C2C(CC[C@H](O[C@@H]3O[C@H](CO)[C@@H](O)[C@@H](O)[C@H]3O)C2(C)C)[C@]2(C)CC[C@]3(C)C([C@H](C)C(O)C(C=C(C)C)O[C@@H]4O[C@H](CO)[C@@H](O)[C@@H](O)[C@H]4O)CC[C@@]3(C)C12 (stereo partly specified)
inactive: Potency [1] | Potency [2] | activity change, negative = inhibition [3] 1.78% [at 11.6 µM] | activity change, negative = thiol reactive [4] 133% [at 11.5 µM] | activity, negative = inhibition [5] 4.54% [at 11.6 µM]

C[C@@H]1CC[C@]2(C(=O)O)CC[C@]3(C(=O)O)C(=CCC4[C@@]5(C)CC[C@H](O[C@@H]6O[C@@H](C)[C@H](O[C@@H]7O[C@H](CO)[C@@H](O)[C@H](O)[C@H]7O)[C@@H](O)[C@H]6O)C(C)(C)C5CC[C@]43C)C2[C@H]1C (stereo partly specified)
inactive: Potency [1] | Potency [2] | Potency [3] | Potency [4] | Potency [5] | Potency [6]

CC(=O)N[C@H]1[C@H](O[C@H]2CC[C@@]3(C)C(CC[C@]4(C)C3CC=C3C5CC(C)(C)CC[C@]5(C(=O)O)[C@H](O[C@@H]5O[C@H](CO)[C@@H](O)[C@H](O)[C@H]5O)C[C@]34C)C2(C)C)O[C@H](CO[C@@H]2OC[C@H](O)[C@H](O)[C@H]2O[C@@H]2OC[C@@H](O)[C@H](O)[C@H]2O)[C@@H](O)[C@@H]1O (stereo partly specified)
inactive: Potency [1] | Potency [2] | activity change, negative = inhibition [3] 2.58% [at 11.6 µM] | activity change, negative = thiol reactive [4] -21.6% [at 11.5 µM] | activity, negative = inhibition [5] -3.44% [at 11.6 µM]

CCC(C)/C=C(C)/C=C/C1=CC2=C(Cl)C(=O)C(C)(OC(C)=O)C(=O)C2=CN1C1CCCCN(C(CCC(N)=O)C(=O)O)C1=O (stereo unspecified)
active: Potency [4] 0.446 µM
inactive: Potency [1] | Potency [2] | Potency [3] | Potency [5]

COC(=O)[C@@]1(C)CC[C@]2(C(=O)O[C@@H]3O[C@H](CO)[C@@H](O)[C@H](O)[C@H]3O)CC[C@]3(C)C(=CCC4[C@@]5(C)CC[C@H](O[C@@H]6O[C@H](C(=O)O)[C@@H](O)[C@H](O)[C@H]6O)C(C)(C)C5CC[C@]43C)[C@@H]2C1 (stereo partly specified)
inactive: Potency [1] | Potency [2] | activity change, negative = inhibition [3] -8.19% [at 11.6 µM] | activity change, negative = thiol reactive [4] 77.9% [at 11.5 µM] | activity, negative = inhibition [5] -2.3% [at 11.6 µM]

C=C(C)[C@@H](C)[C@H]1O[C@]23C[C@]4(CO2)C(CCC2[C@@]5(C)CC[C@H](O[C@@H]6OC[C@H](O)[C@H](O[C@@H]7O[C@H](CO)[C@@H](O)[C@H](O)[C@H]7O)[C@H]6O[C@@H]6O[C@@H](CO)[C@H](O)[C@H]6O)C(C)(C)C5CC[C@]24C)C3[C@@](C)(O)[C@@H]1OC(C)=O (stereo partly specified)
inactive: Potency [1] | Potency [2] | activity change, negative = inhibition [3] 4.34% [at 11.6 µM] | activity change, negative = thiol reactive [4] 6.68% [at 11.5 µM] | activity, negative = inhibition [5] 4.88% [at 11.6 µM]

COc1ccc(C(=O)O[C@H]2CC(C)=CC[C@@]3(C)[C@@H](OC(C)=O)C[C@@](O)(C(C)C)[C@H]23)cc1
inactive: Potency [1] | Potency [2] | Potency [3] | Potency [4] | Potency [5]

C/C=C/C1=CC2=CC(=O)C(C)(O)C(OC(=O)c3c(C)cc(O)cc3O)C2CO1 (stereo unspecified)
inactive: Potency [1] | Potency [2] | Potency [3] | Potency [4] | Potency [5]

C/C=C/C=C/C=C/C(=O)O[C@@H]1[C@@H](OC)C2=C(C(=O)N(C(C)C(=O)O)C2)[C@@]2(C)CCCC(C)(C)[C@H]12 (stereo partly specified)
inactive: Potency [1] | Potency [2] | Potency [3] | Potency [4] | Potency [5]

C[C@@H]1O[C@@H](O[C@H]2[C@H](OC(=O)[C@]34CCC(C)(C)C[C@H]3C3=CCC5[C@@]6(C)CC[C@H](O[C@@H]7O[C@H](CO[C@@H]8OC[C@H](O)[C@H](O)[C@H]8O)[C@@H](O)[C@H](O)[C@H]7O)C(C)(C)C6CC[C@@]5(C)[C@]3(C)C[C@H]4O)OC[C@@H](O)[C@@H]2O)[C@H](O)[C@H](O)[C@H]1O[C@@H]1OC[C@H](O)[C@H](O[C@@H]2OC[C@@H](O)[C@H](O)[C@H]2O)[C@H]1O (stereo partly specified)
inactive: outcome [1] inactive [at 9.52 µM] | activity change, negative = inhibition [2] -4.93% [at 9.73 µM] | activity change, negative = inhibition [3] 1.47% [at 11.6 µM] | activity change, negative = thiol reactive [4] 146% [at 11.5 µM] | activity, negative = inhibition [5] -4.62% [at 11.6 µM]

NCCCC[C@H](NC(=O)[C@@H]1Cc2ccccc2CN1C(=O)CCC(=O)c1ccccc1)C(=O)NCC(c1ccccc1)c1ccccc1
inactive: Potency [1] | Potency [2] | Potency [3] | Potency [4] | Potency [5]

CC/C=C\C[C@H]1C(=O)C=C[C@@H]1CCCCCCCC(=O)O
inactive: Potency [1] | Potency [2] | Potency [3] | Potency [4] | Potency [5]

C=C1CCC2C(C)(COC3OC(COC(=O)CC(=O)O)C(O)C(O)C3O)CCCC2(C)C1CCC1=CCOC1=O (stereo unspecified)
inactive: Potency [1] | Potency [2] | Potency [3] | Potency [4] | Potency [5]

C=C[C@@]1(C)CC(=O)C2[C@](C)(O1)[C@@H](OC(C)=O)[C@@H](O)[C@H]1C(C)(C)CCC[C@]21C (stereo partly specified)
inactive: Potency [1] | Potency [2] | outcome [3] inactive [at 11.6 µM] | activity change, negative = thiol reactive [4] 58.5% [at 11.5 µM] | activity, negative = inhibition [5] 3.51% [at 11.6 µM]

CC1CCCC2OC2C(=O)c2c(O)cc(O)cc2CC(=O)O1 (stereo unspecified)
active: Potency [4] 8.44 µM
inactive: Potency [1] | Potency [2] | Potency [3] | Potency [5]
